Most compounds without a hit are left out; they make up all but 5.8% or so of the library.
KB-V1 MDR tox = qHTS assay for MDR1-selective chemotherapeutics: Primary screen using the drug-selected MDR subline cells KB-V1; KB-V1 MDR cells viability, CellTiter-Glo, 72 h; Potency, µM (titrated, usually from 46.1 µM), hits mostly cytotoxic; 400,000 compounds, 3.4% hits; AID 1347076, 2019; also: % is scaled to controls: 0 for no effect and ±100 for the full control effect; nearly all actives have a fitted effect of over 60% in size
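Readout: CellTiter-Glo luminescence, 10 min after addition. Cells: KB-V1 MDR subline, 72 h at 37 degrees C with compound. Analysis: corrected, normalized data fitted to concentration-effect curves.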
PINK1 expr mod = A Quantitative High throughput Screen to Identify Chemical Modulators of PINK1 Expression | AID 624263, 2012 | PINK1 immunofluorescence, high-content cytometry, 24 h | Potency, µM (highest dose often 76.6 µM), without a hit: at the top dose activation (PINK1 increase), hits mostly activators | 410,000 compounds, 0.2% hits; active = well fitted activation curve with a large enough effect; inconclusive = small, poorly fitted or top-dose-only effect; cell line not stated here; also: % of control where 0% means no effect; nearly all actives have a fitted effect of over 65% in size
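Cells are seeded, rested 12 hours, then given compound at five concentrations or DMSO for 24 hours. After fixation, blocking and antibody staining, PINK1 amount and mitochondrial localization are scored; CCCP serves as control.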
KB-3-1 cytotox = qHTS assay for MDR1-selective chemotherapeutics: Primary screen using the parental adenocarcinoma cell KB-3-1; KB-3-1 viability, CellTiter-Glo ATP luminescence, 72 h; Potency, µM (series often up to 46.1 µM), actives largely listed as cytotoxic; 400,000 compounds, 1.4% hits; also: % is scaled to controls: 0 for no effect and ±100 for the full control effect; nearly all actives have a fitted effect of over 60% in size
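Cytotoxicity in the drug-sensitive parental line KB-3-1 was scored as loss of CellTiter-Glo luminescence following 72 h incubation with compound. Values come from curve fitting of normalized concentration-response data.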
SW480 rerep = A quantitative high throughput screen for small molecules that induce DNA re-replication in SW480 colon adenocarcinoma cells; SW480 DNA re-replication, Hoechst DNA content imaging, 48 h; Potency, µM (highest dose often 46.1 µM), without a hit: top-dose re-replication activation, most hits filed as activators; 340,000 compounds, 1.8% hits; also: % of control where 0% means no effect; nearly all actives have a fitted effect of over 55% in size
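Hoechst fluorescence of nuclei (405 nm excitation, 500-530 nm emission) measured by plate-scanning imager after 48 hr compound exposure at 37 C; re-replication scored as increased number of nuclei with elevated intensity.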
MCF10A rereplic = A quantitative high throughput screen for small molecules that induce DNA re-replication in MCF 10a normal breast cells; AID 624296, 2012; MCF 10A DNA re-replication, Hoechst nuclear intensity, 48 h; Potency, µM (series often up to 46.1 µM), for inactives: top-dose activity, positive = re-replication, hits mostly activators; 350,000 compounds, 2.9% hits; also: % of control where 0% means no effect; nearly all actives have a fitted effect of over 50% in size
12-LOX inh = Primary qHTS assay for inhibitors of human arachidonate 12S-lipoxygenase (ALOX12): Round 2; purified 12hLO, xylenol orange hydroperoxide absorbance; Potency, µM (titrated, usually from 108 µM), for inactives: top-dose activity change, negative = inhibition, actives largely listed as inhibitors; 580,000 compounds, 1.1% hits; also: % is scaled to controls: 0 for no effect and ±100 for the full control effect
Target sequence (P18054 whole entry, looked up): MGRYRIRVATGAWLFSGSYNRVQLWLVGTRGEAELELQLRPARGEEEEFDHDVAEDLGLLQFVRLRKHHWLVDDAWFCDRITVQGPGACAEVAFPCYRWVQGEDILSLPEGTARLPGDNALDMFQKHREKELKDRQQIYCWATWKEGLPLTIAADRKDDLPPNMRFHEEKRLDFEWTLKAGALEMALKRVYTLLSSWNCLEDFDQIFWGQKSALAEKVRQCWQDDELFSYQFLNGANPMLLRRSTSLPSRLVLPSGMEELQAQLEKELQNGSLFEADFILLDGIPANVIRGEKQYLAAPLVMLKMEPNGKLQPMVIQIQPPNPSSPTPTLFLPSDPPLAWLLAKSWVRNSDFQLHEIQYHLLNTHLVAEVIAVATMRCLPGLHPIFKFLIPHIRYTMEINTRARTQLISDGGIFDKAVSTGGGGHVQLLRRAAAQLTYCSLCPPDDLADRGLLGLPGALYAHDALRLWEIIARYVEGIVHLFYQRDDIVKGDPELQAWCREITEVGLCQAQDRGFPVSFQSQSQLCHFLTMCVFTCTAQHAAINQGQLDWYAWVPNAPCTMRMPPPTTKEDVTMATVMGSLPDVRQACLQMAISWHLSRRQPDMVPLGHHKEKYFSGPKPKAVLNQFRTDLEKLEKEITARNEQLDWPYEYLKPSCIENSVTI
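Hydroperoxide product was detected by ferrous iron/xylenol orange as the 573 to 405 nm absorbance ratio. Arachidonic acid at 40 uM (final) was turned over for 30 min at room temperature by 150 nM human 12hLO, pH 7.0 Hepes buffer, after 15 min compound preincubation.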
Numbers without * were called inactive; i = inactive; ? = inconclusive; · = not tested or not shown; [ ] = remark or other dose. Unless noted, calls follow the shape of the dose curve; as a rule, active = well fitted curve in the direction sought with a large enough effect; inconclusive = small, poorly fitted or top-dose-only effect, or another doubt; inactive = no such curve, though single readings can be large; an effect the other way counts as inactive or inconclusive. Potency is read from the fitted curve at half-maximal effect.

SMILES	KB-V1 MDR tox	PINK1 expr mod	KB-3-1 cytotox	SW480 rerep	MCF10A rereplic	12-LOX inh
S=C1NC[C@H](CC2CCCCC2)N1CCc1cccc2ccccc12	?	6%	i	11%	?	25µM*
COc1ccc(N2CCC(CNC(=O)Nc3cccc(OC)c3)C2)cc1 (stereo unspecified)	21µM*	-1%[38.3 µM]	i	12%	?	?
Cc1ccc2c(=O)cc(C(=O)N(Cc3ccccc3)Cc3ccco3)oc2c1C	·	·	·	·	·	35µM*
Cc1cc(NC(=O)c2ccc3c(c2)N(C)C2CCCCCN2C3=O)ccc1Br (stereo unspecified)	·	·	·	·	·	9%
O=C1/C(=C/c2cccnc2)CC/C1=C\c1cccnc1	i	5%	?	5%	?	6%
COc1ccc(CNC(=O)c2scnc2C)cc1OC	·	·	·	·	·	-32%
CN(C)S(=O)(=O)c1cccc(NC(=O)NCCCl)c1	i	1%	i	-13%	-2%	-13%
Cc1ccccc1-c1nc(S(=O)(=O)c2ccc(Cl)cc2)c(NCCN2CCOCC2)o1	i	?	i	?	21µM*	-22%
Cc1ccc(-c2cc(C(=O)O)c3cc(C)cc(C)c3n2)c(C)c1	·	·	·	·	·	0%
Cc1nc(CCNC(=O)N(C)Cc2ccc3c(c2)OCO3)cs1	·	·	·	·	·	24%
O=C(CC1C[C@H](C(=O)N2CCCCC2)[C@@]2(CCc3ccccc3)c3[nH]c4ccccc4c3CCN2C1=O)NCCc1ccccn1 (stereo partly specified)	12µM*	4%	?	-54%[9.22 µM]	24%	5%
CCN(CC)c1ccc2c(C)c(Cl)c(=O)oc2c1	i	0%	i	?	4.1µM*	-22%
C=C1C(=O)[C@]23C[C@H]1CCC2[C@]1(C)C(=O)CC[C@@](C)(C(=O)O)C1C[C@@H]3O (stereo partly specified)	i	0%	?	·	·	?
O=C(C1CCN(Cc2ccc(Cl)cc2)CC1)N1CCN(C(c2ccccc2)c2ccccc2)CC1	?	9%	21µM*	?	?	?
O=C(NCC1(c2ccccc2)CCC1)C12CC3CC(CC(C3)C1)C2	·	·	·	·	·	-12%
COc1ccc(-c2nc(Cn3c(SCc4ccc(F)cc4)nc4ccncc43)c(C)o2)cc1OC	i	-1%	?	0%	3.7µM*	11%[57.4 µM]
O=C(N/N=C/c1cc([N+](=O)[O-])ccc1O)c1cccc(NC(=O)c2cccc(Cl)c2)c1	i	1%	i	2.3µM*	-14%	?
O=C1OCC2(CCN(Cc3ccc(Cl)cc3)C2)N1CCN1CCOCC1 (stereo unspecified)	·	·	·	·	·	-16%[176 µM]
COc1ccccc1NS(=O)(=O)c1cc([N+](=O)[O-])ccc1N/N=C/c1c[nH]c2ccccc12	?	17%	?	?	8.2µM*	0%
O=C(c1ccc(Cn2c(=O)[nH]c3ccccc3c2=O)cc1)N1CCN(c2ccc(Cl)cc2)CC1	21µM*	-2%	?	17%	21%	3%
C=CCn1c(SCC(=O)NC2CCCC2)nc2scc(-c3ccco3)c2c1=O	i	4%	i	13%	?	45µM*
CN(CCNC(=O)NC1CCCC(C(F)(F)F)C1)Cc1ccccc1 (stereo unspecified)	·	·	·	·	·	-4%
Cc1ccc(-c2nc(C#N)c(NCCN3CCCCC3)o2)cc1	23µM*	-4%	i	6%	2%	?
